Data taken from the supplement of paper PMC10849652.
Of roughly 7,900 targets only a part is listed; those with a hit were picked by preference. About 0.6% of all pairs of compound and target were hits.

compound: C1=CC=C2C(=C1)C3=NNC4=CC=CC(=C43)C2=O; assay: log2 fold change, soluble protein after heating vs DMSO (PISA); higher = thermal stabilisation; K562 cells, 10 uM, 30 min; active = over 0.2 and 3.5 SD of the protein, either way, in both replicates (recomputed)
Summary of the method: (§1)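 For each measurement, 10 μM compound was applied for 30 min to K562 cells at 2×10^6 cells/mL. Aliquots were heated for 3 min across 48°C-58°C, pooled, and extracted in PBS with 0.5% NP-40 at 4°C; the supernatant after 21,000xg for 90 min was soluble protein. This was quantified by TMTpro 16plex LC-MS/MS with channel sums equalised, and thermal stability was reported relative to control samples from duplicates, on a log2 fold-change scale.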

Sequence of UniProt Q92844 (Q92844 whole entry, looked up): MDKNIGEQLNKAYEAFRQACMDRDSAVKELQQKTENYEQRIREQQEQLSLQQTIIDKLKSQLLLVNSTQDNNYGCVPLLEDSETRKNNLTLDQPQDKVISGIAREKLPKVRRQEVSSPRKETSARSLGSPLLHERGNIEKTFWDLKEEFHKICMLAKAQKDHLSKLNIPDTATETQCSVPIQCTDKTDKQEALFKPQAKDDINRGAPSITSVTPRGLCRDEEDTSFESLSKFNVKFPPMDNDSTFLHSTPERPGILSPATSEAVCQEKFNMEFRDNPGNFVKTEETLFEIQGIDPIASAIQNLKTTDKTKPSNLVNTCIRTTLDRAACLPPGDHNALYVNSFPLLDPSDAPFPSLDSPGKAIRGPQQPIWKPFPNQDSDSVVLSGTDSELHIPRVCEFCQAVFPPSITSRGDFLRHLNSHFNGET
Sequence of UniProt Q8NEW0 (Q8NEW0 whole entry, looked up): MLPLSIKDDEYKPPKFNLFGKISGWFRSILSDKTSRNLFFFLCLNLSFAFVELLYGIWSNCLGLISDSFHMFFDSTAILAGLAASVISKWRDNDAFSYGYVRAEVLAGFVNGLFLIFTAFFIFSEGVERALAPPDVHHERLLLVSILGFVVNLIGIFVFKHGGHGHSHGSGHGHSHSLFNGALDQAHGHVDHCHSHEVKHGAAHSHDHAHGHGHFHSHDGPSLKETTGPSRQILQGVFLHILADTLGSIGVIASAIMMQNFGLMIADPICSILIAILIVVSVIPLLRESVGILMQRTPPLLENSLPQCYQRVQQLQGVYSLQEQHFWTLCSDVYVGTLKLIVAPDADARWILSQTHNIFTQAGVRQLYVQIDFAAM
Sequence of UniProt Q9Y5X3 (Q9Y5X3 whole entry, looked up): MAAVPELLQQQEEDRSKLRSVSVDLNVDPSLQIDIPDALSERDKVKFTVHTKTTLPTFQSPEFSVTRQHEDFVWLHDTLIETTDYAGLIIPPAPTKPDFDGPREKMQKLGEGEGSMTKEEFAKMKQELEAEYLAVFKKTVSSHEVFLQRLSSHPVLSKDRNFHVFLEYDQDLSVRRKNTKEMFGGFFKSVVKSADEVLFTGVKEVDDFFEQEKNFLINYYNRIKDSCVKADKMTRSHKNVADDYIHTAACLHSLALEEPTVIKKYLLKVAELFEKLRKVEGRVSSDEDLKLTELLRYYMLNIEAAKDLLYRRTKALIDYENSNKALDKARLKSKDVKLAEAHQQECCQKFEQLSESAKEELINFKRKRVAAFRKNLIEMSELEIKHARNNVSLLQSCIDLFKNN
Sequence of UniProt Q6P1M0 (Q6P1M0 whole entry, looked up): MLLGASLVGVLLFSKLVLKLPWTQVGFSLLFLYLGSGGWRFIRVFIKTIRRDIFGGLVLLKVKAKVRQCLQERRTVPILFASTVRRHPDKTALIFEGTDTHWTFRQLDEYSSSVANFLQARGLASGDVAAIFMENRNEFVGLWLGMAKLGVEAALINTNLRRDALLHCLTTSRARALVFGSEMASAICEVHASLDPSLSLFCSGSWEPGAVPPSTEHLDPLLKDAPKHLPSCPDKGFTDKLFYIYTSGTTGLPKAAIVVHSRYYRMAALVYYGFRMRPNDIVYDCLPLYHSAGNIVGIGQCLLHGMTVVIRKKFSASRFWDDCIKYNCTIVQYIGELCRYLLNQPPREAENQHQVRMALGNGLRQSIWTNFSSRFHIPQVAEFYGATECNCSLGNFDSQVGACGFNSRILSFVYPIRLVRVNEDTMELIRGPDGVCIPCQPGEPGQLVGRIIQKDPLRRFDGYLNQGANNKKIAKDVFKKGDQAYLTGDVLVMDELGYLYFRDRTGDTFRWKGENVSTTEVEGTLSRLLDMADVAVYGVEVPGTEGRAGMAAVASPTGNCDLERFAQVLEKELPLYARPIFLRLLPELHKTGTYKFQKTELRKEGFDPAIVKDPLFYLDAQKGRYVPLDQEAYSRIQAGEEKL
Sequence of UniProt Q969Z0 (Q969Z0 whole entry, looked up): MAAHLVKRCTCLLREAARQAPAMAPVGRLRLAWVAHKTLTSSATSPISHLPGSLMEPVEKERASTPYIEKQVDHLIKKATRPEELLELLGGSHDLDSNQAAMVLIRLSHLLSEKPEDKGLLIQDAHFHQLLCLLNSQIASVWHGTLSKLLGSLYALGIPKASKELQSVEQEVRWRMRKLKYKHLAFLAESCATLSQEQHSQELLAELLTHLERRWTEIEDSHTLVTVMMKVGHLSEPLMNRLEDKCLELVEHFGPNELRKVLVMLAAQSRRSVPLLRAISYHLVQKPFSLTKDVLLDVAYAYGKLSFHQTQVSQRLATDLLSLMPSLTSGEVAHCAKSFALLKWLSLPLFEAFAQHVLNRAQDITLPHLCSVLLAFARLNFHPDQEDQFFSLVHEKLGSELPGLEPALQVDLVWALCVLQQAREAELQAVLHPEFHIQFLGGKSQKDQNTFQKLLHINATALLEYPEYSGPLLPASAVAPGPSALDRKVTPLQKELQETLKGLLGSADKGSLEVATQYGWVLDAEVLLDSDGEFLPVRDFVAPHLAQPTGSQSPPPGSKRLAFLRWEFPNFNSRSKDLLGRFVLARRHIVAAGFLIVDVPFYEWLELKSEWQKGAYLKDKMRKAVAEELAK
Sequence of UniProt Q8WU79 (Q8WU79 whole entry, looked up): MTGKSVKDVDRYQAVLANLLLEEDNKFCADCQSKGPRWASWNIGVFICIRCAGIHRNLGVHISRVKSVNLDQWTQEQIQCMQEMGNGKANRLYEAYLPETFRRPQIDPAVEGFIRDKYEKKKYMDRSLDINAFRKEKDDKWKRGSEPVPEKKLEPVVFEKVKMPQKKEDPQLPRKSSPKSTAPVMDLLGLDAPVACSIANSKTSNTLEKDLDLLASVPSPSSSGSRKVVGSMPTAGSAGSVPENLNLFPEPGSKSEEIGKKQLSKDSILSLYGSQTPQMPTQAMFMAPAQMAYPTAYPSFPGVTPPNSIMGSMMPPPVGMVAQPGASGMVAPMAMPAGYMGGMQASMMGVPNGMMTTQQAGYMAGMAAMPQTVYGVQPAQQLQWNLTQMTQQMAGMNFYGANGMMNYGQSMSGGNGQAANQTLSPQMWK
Sequence of UniProt Q9C0B7 (Q9C0B7 whole entry, looked up): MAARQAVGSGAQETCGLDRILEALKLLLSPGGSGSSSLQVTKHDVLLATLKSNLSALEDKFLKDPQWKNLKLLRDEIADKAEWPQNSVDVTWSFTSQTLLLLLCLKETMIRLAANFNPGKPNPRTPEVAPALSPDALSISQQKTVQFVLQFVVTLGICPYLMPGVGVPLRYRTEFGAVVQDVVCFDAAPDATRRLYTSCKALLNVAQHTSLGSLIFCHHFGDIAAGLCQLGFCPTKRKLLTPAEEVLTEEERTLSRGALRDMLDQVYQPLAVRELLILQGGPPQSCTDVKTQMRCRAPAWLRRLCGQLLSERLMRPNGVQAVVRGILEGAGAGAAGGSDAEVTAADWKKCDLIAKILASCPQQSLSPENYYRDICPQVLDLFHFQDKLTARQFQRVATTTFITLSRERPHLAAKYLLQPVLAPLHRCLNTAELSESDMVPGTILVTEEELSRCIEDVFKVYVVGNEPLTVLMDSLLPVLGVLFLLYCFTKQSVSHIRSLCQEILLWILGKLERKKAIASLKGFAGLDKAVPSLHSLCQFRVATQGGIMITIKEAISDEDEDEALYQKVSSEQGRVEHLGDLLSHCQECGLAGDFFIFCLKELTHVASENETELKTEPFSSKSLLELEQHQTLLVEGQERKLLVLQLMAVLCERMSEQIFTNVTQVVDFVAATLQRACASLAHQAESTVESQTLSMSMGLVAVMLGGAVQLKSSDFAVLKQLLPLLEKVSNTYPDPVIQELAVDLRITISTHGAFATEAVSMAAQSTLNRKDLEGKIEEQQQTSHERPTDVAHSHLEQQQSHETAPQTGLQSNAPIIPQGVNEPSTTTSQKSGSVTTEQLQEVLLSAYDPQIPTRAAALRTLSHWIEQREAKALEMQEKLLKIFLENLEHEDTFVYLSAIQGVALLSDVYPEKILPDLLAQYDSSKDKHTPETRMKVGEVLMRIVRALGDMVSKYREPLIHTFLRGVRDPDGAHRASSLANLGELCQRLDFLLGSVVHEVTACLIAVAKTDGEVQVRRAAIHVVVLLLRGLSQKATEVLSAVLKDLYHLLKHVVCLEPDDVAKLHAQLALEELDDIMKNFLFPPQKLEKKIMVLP
Sequence of UniProt Q9NYB0 (Q9NYB0 whole entry, looked up): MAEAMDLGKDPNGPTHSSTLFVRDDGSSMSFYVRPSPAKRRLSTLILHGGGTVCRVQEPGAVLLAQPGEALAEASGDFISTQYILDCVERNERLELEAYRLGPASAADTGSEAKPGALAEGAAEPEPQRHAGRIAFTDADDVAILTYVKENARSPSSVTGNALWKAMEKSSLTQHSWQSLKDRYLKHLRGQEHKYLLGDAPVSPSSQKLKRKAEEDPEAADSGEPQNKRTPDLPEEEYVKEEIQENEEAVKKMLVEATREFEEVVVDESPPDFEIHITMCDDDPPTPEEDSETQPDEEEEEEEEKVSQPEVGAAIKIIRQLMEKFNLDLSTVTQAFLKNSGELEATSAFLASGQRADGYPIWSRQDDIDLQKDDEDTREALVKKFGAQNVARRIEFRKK
Sequence of UniProt O00506 (O00506 whole entry, looked up): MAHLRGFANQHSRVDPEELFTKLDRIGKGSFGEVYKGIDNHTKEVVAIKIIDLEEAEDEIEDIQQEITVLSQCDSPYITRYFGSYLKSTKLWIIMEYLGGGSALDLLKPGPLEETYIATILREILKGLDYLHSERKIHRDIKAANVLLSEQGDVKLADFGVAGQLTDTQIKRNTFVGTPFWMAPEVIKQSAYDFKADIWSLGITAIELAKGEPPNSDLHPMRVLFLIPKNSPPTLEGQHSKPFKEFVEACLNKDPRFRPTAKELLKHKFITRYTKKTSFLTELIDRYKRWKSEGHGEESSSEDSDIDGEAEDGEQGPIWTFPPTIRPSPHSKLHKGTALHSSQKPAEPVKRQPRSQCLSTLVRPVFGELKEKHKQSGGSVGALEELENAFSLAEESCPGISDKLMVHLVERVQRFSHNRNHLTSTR
Sequence of UniProt Q9Y5L4 (Q9Y5L4 whole entry, looked up): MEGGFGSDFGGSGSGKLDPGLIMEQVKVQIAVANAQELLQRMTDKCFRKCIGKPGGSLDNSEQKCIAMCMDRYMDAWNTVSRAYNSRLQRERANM

log2 fold change, inactive:
TBC1D23 (UniProt Q9NUY8) -0.054
SMAP2 (UniProt Q8WU79) 0.017
SNX5 (UniProt Q9Y5X3) -0.038
SNX9 (UniProt Q9Y5X1) -0.011
SRPRB (UniProt Q9Y5M8) 0.024
TANGO6 (UniProt Q9C0B7) -0.056
TGFBRAP1 (UniProt Q8WUH2) 0.121
TANK (UniProt Q92844) -0.028
TBRG4 (UniProt Q969Z0) -0.201
TERF2IP (UniProt Q9NYB0) -0.074
STK25 (UniProt O00506) -0.007
SLC27A4 (UniProt Q6P1M0) 0.061
SMC5 (UniProt Q8IY18) -0.141
SLC30A7 (UniProt Q8NEW0) 0.004

compound: C1CCN(C1)C(=O)NC2=CC=CC(=C2)NC3=NC=C(C(=N3)NCCC4=CN=CN4)Br; assay: as above
Summary of the method: as §1

log2 fold change, inactive:
TIMM13 (UniProt Q9Y5L4) -0.025
SLC25A38 (UniProt Q96DW6) -0.005
SMARCA5 (UniProt O60264) -0.109
TEX30 (UniProt Q5JUR7) -0.147
SMG1 (UniProt Q96Q15) -0.054
SNRPD3 (UniProt P62318) 0.068
SUPT5H (UniProt O00267) -0.017
SPAST (UniProt Q9UBP0) -0.048
TBCD (UniProt Q9BTW9) -0.016
SMAP (UniProt O00193) 0.006
SPR (UniProt P35270) 0.02
TAOK3 (UniProt Q9H2K8) -0.044
SP3 (UniProt Q02447) -0.065
STOM (UniProt P27105) 0.004
TJP1 (UniProt Q07157) -0.03
SLC30A10 (UniProt Q6XR72) -0.054
SPCS2 (UniProt Q15005) -0.005
TM9SF4 (UniProt Q92544) -0.012
STAT5B (UniProt P51692) -0.077
SRSF10 (UniProt O75494) 0.063
SNX12 isoform 1 (UniProt Q9UMY4) 0.048
TBC1D15 isoform 3 (UniProt Q8TC07) 0.016
SYMPK (UniProt Q92797) -0.101
TBC1D23 (UniProt Q9NUY8) -0.036
SMAP2 (UniProt Q8WU79) -0.086
SNX5 (UniProt Q9Y5X3) 0.077
SNX9 (UniProt Q9Y5X1) -0.01
SRPRB (UniProt Q9Y5M8) -0.006
TANGO6 (UniProt Q9C0B7) -0.026
TGFBRAP1 (UniProt Q8WUH2) -0.06
TANK (UniProt Q92844) 0.014
TBRG4 (UniProt Q969Z0) -0.07
TERF2IP (UniProt Q9NYB0) -0.047
STK25 (UniProt O00506) 0.026
SLC27A4 (UniProt Q6P1M0) -0.017
SMC5 (UniProt Q8IY18) 0.042
SLC30A7 (UniProt Q8NEW0) 0.016
